Pf growth 96h: Primary qHTS for delayed death inhibitors of the malarial parasite plastid, 96 hour incubation; P. falciparum luciferase reporter growth, 96 h; Potency, µM (titrated, usually from 28.7 µM), without a hit: top-dose activity change, negative = inhibition, actives largely listed as inhibitors; 320,000 compounds, 6.9% hits; AID 504834, 2011; also: % is scaled to controls: 0 for no effect and ±100 for the full control effect
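Plates of compound plus infected erythrocytes (2% hematocrit, 0.05% parasitemia final) incubate 96 hours, 37 C, 5% CO2. Detection reagent added; reduced luminescence from the parasites' luciferase reporter flags inhibition.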
Vaccinia Venus: qHTS for Stage-Specific Inhibitors of Vaccinia Orthopoxvirus: Venus Reporter Primary qHTS. Vaccinia virus Venus reporter expression, fluorescence. 330,000 compounds, 0.46% hits. Potency, µM (doses to about 36.5 µM), for the others: at the highest dose activity change, negative = inhibition, hits mostly inhibitors; calls by dose curve; tested in A549 cells; also: % is scaled to controls: 0 for no effect and ±100 for the full control effect; nearly all actives have a fitted effect of over 30% in size
Vaccinia mCherry: qHTS for Stage-Specific Inhibitors of Vaccinia Orthopoxvirus: mCherry Reporter Primary qHTS. Vaccinia virus mCherry reporter infection, fluorescence. Potency, µM (highest dose often 36.5 µM), inactives show at the top dose activity change, negative = inhibition, actives largely listed as inhibitors. 310,000 compounds, 0.63% hits; calls by dose curve; tested in A549 cells; also: % is scaled to controls: 0 for no effect and ±100 for the full control effect; nearly all actives have a fitted effect of over 35% in size
Pf growth 48h: Primary qHTS for delayed death inhibitors of the malarial parasite plastid, 48 hour incubation | P. falciparum luciferase growth in erythrocytes, 48 h | Potency, µM (titrated, usually from 28.7 µM), without a hit: top-dose activity change, negative = inhibition, usual class: inhibitors | 310,000 compounds, 5.9% hits | AID 504832, 2011; also: % is scaled to controls: 0 for no effect and ±100 for the full control effect
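Cell-based growth assay: transgenic P. falciparum expressing firefly luciferase, cultured in red cells within RPMI 1640 containing 0.5% w/v Albumax, 24 mM bicarbonate and gentamycin. A drop in luciferase activity indicates inhibition.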
NS1 inh: qHTS Assay for Inhibitors of Influenza NS1 Protein Function. Potency, µM (titrated, usually from 46.1 µM), for inactives: top-dose activity, positive = more growth. AID 2326, 2010. 270,000 compounds, 0.4% hits; calls by dose curve; also: actives are rising curves; nearly all actives have a fitted effect of over 50% in size
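Compounds were scored for reversing the slow growth caused by influenza A NS1 in S. cerevisiae, measured by optical density at 600 nm. Assay medium contained 2% galactose at pH 6.0; NS1-free yeast of the same strain were the positive control.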
HCV inhibitor: qHTS Assay for Inhibitors of Hepatitis C Virus (HCV); Huh7.5.1 HCVcc-Cre infection, luciferase reporter, 44 h; Potency, µM (series often up to 41.8 µM), without a hit: at the highest dose activity change, negative = inhibition, actives largely listed as inhibitors; 340,000 compounds, 3.4% hits; AID 651820, 2012; also: % is scaled to controls: 0 for no effect and ±100 for the full control effect
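Luciferase read-out (15 sec integration) after a 15 min room-temperature substrate step quantifies HCVcc-Cre infection. Cells, 1,000 per well, had compound added 4 h post-plating, then virus at ~0.5 moi, and were cultured 44 h.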
* hit, by the source's call; i = inactive; u = inconclusive; x = no result given; ! = repeats disagree; [ ] = dose if it differs, or a comment. Rows were chosen to be rich in hits. Some 11% of all compounds tested hit in one or more screens of this group. Unless noted, calls follow the shape of the dose curve; as a rule, active = well fitted inhibition curve with a large enough effect; inconclusive = small, poorly fitted or top-dose-only effect, or another doubt; inactive = no such curve, though single readings can be large or run the other way. Potency is read from the fitted curve at half-maximal effect.

SMILES	Pf growth 96h	Vaccinia Venus	Vaccinia mCherry	Pf growth 48h	NS1 inh	HCV inhibitor
CCc1ccc(OCC(=O)O/N=C(\N)c2ccncc2)c(Br)c1	7.38µM*	-2.4%	i	178.8%	-22.8%	u
COc1ccc(C(=O)COC(=O)c2cc(C)no2)c(OC)c1	0.4%	x	x	-13.6%	x	1.6%
CNC(=S)N1N=C(c2ccc(C)cc2)CC1c1cc(OC)ccc1OC (configuration not stated)	-29.3%	-26.2%	-26.0%	u	11.5%	u
CC(C)S(=O)(=O)c1csc(C(=O)Nc2ccc(F)cc2)c1N	328.3%	-20.8%	u	228.3%	1.0%	3.16µM*
NC(=O)C1CCN(C2=C(NS(=O)(=O)c3ccccc3)C(=O)c3ccccc3C2=O)CC1	u	-15.6%	-27.0%	u	-1.4%	-0.5%
COc1ccc(C2C(C(C)=O)=C(C)N=c3s/c(=C/c4ccc5c(c4)OCO5)c(=O)n32)cc1 (configuration not stated)	u	x	x	13.1µM*	-7.4%	8.1%
O=C(c1ccccc1)c1nn(-c2ccc(Cl)cc2)c(=O)cc1C(F)(F)F	u	-15.7%	u	u	-48.4%	6.31µM*
COc1cc(NC(=O)N2CCNC2=O)cc(C(=O)Nc2cccc(C(F)(F)F)c2)c1	27.2%	-25.4%	u	u	-3.2%	u
CNC(=O)c1cccc(NC(=O)C(C)c2ccc3cc(OC)ccc3c2)c1 (configuration not stated)	u	0.1%	47.3%	u	4.6%	-2.2%
NC(CS)C(=O)O (configuration not stated)	-8.1%	-9.5%	-17.8%	4.26µM*	x	x
Cn1nc(-c2ccc(Cl)cc2)c2cc(C(=O)NCCCN3CCCC3)sc21	u	u	-27.6%	x	1.9%	12.6µM*
Cc1ccc(NC(=O)NC2C(NC(=O)Nc3ccc(C)cc3)N(C)C(=O)N2C)cc1 (configuration not stated)	x	-19.6%	-3.8%	1.8%	2.6%	-0.9%
CCn1cc(C(=O)N(C)Cc2ccccc2)c(=O)c2cc(S(=O)(=O)N3CCCCC3)ccc21	x	2.9%	i	x	x	x
Nc1c(-c2ccc(Cl)cc2)cnn1-c1ccccc1	207.4%	-18.9%	u	10.0%[0.00184 µM]	-5.1%	-13.1%
CC(C)Cc1nc(SCC(=O)N2CCOCC2)c2c(=O)n(C)c(=O)n(C)c2n1	u	x	x	29.4%	2.1%	-13.0%
COC(=O)c1ccc2c(c1)sc(=NC(=O)CCS(=O)(=O)c1ccccc1)n2C	u	-24.2%	-17.4%	2.3%	x	11.1%[8.37 µM]
COc1ccc(N2CCN(C(=O)Cc3csc(NC(=O)Nc4ccccc4OC)n3)CC2)cc1	u	u	u	7.38µM*	x	u
O=C(Cn1nc(-c2ccccc2)nc(Cc2ccccc2)c1=O)Nc1ccc(Cl)cc1	x	-7.5%	-12.2%	x	x	x
Cc1ccc(CNC(=O)c2cc(-c3ccc(C)cc3)nc3n[nH]c(-c4ccc(F)cc4)c23)cc1	x	1.9%	4.3%	x	x	x
Cc1ccc(NC(=O)c2cccc(S(=O)(=O)N3CCN(C)CC3)c2)cc1F	u	-1.7%	i	u	7.2%	12.6µM*
NS(=O)(=O)c1ccc(NC(=S)NCc2ccccc2Cl)cc1	u	-15.8%	-21.0%	9.2%	9.0%	10.6%
Cc1cccc(OCCCN2CCCCCC2)c1	3.2%	-13.4%	-18.9%	-12.5%	1.7%[9.22 µM]	31.6µM*
C=CCOc1ccc(/C(O)=C2\C(=O)C(=O)N(CCCOC)C2c2ccncc2)cc1 (configuration not stated)	41.2%	29.6%	24.9%	2.6%	2.2%	1.5%
CCOC(=O)C(=CNc1cc(C(F)(F)F)ccc1N1CCOCC1)C(=O)OCC	u	x	x	4.15µM*	6.1%	u
COc1cccc(-c2nn(-c3ccccc3)cc2C(=O)Nc2nccs2)c1	u	-29.0%	-9.5%	7.38µM*	u	u
SMILES	Pf growth 96h	Vaccinia Venus	Vaccinia mCherry	Pf growth 48h	NS1 inh	HCV inhibitor
COc1ccccc1/C=N/NC(=O)c1ccc(Br)cc1	-8.6%	-15.1%	u	4.3%	x	-5.0%
Cc1ccccc1NC(=O)c1cc(S(=O)(=O)N2CCCCC2)ccc1N1CCOCC1	x	-8.7%	-5.5%	x	x	x
CCN(CC(=O)Nc1cccc(OC)c1)C(=O)c1cccc(S(=O)(=O)N2CCc3ccccc32)c1	u	-18.0%	-11.4%	11.7µM*	x	-12.1%
CC(C)NC(=S)N1CCCN(c2ncccc2[N+](=O)[O-])CC1	9.28µM*	x	x	u	-1.2%	-0.6%
CCC(CC)NCc1ccc2c(c1)c1ccccc1n2CC	u	x	x	u	-6.8%	12.6µM*
COc1ccccc1C(=O)NCCn1cc(SCC(=O)NCC2CCCO2)c2ccccc21 (configuration not stated)	10.4µM*	-16.0%	-6.4%	u	0.8%	-20.7%
COc1ccc2cc(CCNC(=O)c3cccc([N+](=O)[O-])c3)c(=O)[nH]c2c1	u	x	x	5.22µM*	x	-23.2%
O=C(CCNS(=O)(=O)c1ccc(Br)s1)NC1CCCC1	10.4µM*	1.0%	-8.3%	u	2.0%	x
O=C(CC1S/C(=N/N=C/C=C/c2ccccc2)NC1=O)Nc1ccc(C(=O)O)cc1 (configuration not stated)	u	-0.7%	-2.5%	10.8%	x	9.6%
O=C(CCNS(=O)(=O)c1ccc(Br)s1)Nc1ccc(Cl)cc1	x	0.0%	-21.5%	-3.7%	-1.0%	-4.0%
CNC1(C(N)=O)CCN(Cc2ccccc2)CC1	x	-4.1%	-1.7%	x	x	-5.1%
Cc1nonc1CN(C)C(=O)CC1C(=O)NCCN1Cc1cccc(C(F)(F)F)c1 (configuration not stated)	10.4µM*	-10.2%	i	36.1%	7.5%	u
COc1cccc(-c2nnn(CC(=O)NC3CCCC3)n2)c1OC	9.28µM*	x	x	-4.2%	6.5%	u
CCCc1nnc(NC(=O)c2cn(CC)c3cc(N4CCN(C)CC4)c(F)cc3c2=O)s1	1.17µM*	x	x	0.37µM*	2.8%	-2.4%
O=C(CN1C(=O)NC2(CCCCC2)C1=O)N1CCN(S(=O)(=O)c2ccc(Cl)s2)CC1	u	x	x	-19.7%	x	-5.2%
COc1ccc(NC(=O)CSc2nnc(-c3cccnc3)s2)cc1	6.57µM*	-11.2%	i	10.9%	4.0%	8.9%
CN(C)CCNC(=O)COc1ccc(Cl)cc1Cl	4.0%	-15.6%	i	-13.5%	-8.2%	-14.5%
CCOc1ccc(NC(=O)CC(NC(C)=O)c2ccccc2)cc1S(=O)(=O)N1CCCC1 (configuration not stated)	u	x	x	u	x	14.5%

Compound activity: PubChem BioAssay, National Center for Advancing Translational Sciences (NCATS)
